Results on 63 molecules are retold here after PubChem BioAssay AID777 (Sanford-Burnham Center for Chemical Genomics, 2007).

Each structure is given as a SMILES string. Hit rate of the full screen: of about 96,000 compounds, about 19,000 (20%) were called active.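 How the source made its calls: active means blocking of liver enzyme CYP2C9 beyond about 50% at 5 µM (limit read from the data); inactive means the rest.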 A selection follows.

Sequence of Cytochrome P450 2C9 (Homo sapiens) (P11712 whole entry, looked up): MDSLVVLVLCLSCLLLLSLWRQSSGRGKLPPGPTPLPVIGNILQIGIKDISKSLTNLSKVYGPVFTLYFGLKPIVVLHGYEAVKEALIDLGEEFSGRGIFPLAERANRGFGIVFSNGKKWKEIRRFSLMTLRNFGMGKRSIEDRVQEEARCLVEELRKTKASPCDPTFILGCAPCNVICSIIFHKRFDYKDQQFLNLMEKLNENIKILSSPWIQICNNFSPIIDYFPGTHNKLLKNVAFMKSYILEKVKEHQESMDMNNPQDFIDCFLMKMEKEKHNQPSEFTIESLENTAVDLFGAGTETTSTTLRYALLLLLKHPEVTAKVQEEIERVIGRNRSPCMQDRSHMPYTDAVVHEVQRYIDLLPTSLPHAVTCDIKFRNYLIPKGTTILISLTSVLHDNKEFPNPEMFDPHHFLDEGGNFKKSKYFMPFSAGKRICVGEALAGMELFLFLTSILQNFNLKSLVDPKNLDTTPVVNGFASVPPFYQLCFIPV

The test addresses Cytochrome P450 2C9 (Homo sapiens) (UniProt P11712). As to the kind of experiment: blockers of cytochrome P450 2C9 activity – biochemical, luminescence, ADME assay, primary screen (AID 777). Particulars: CYP2C9 Supersomes, luciferin-H conversion, at 5 µM, stronger effect = higher value.
In general, inhibition refers to the relative decrease from the control value, in per cent. Consider `C=C(Br)Cn1c(CCCC)nc2ccccc21`, for which the inhibition is 35% (inactive).

For the molecule `c1ccc(C2CCC(N3CCC(N4CCCCC4)CC3)CC2)cc1` (stereo not drawn), the inhibition is 11% (inactive).

Take `N#Cc1cc([N+](=O)[O-])ccc1Oc1cccc(/C=N/NC(=O)c2ccc(Cl)cc2)c1`: the inhibition is 59.3% (active).

As to `COc1ccc(-c2oc(/N=C/N3CCCC3)c(C#N)c2-c2ccc(OC)cc2)cc1`, the inhibition is 96.9% (active).

Take `O=S1(=O)C=C(SCCN2CCCC2)c2ccccc21`: the inhibition was 14% (inactive).

Regarding `CCCOc1ccc(NC(=O)C2CCCNC2=O)cc1` (stereo not drawn), the inhibition is 1.9% (inactive).

Consider `Cc1cccc(NC(=O)CN2C(=O)CNC2=O)c1`, for which the inhibition was -16.3% (inactive).

Take `Cc1nc2cc(NC(=O)CSc3nc4c(C)cccc4cc3C#N)ccc2s1`: the inhibition is 25.5% (inactive).

Take `CCn1c(-c2ccoc2C)n[nH]c1=S`: the inhibition was 2.9% (inactive).

Take `CC(=O)c1c(C)n([O-])c2ccccc2[n+]1=O`: the inhibition was -1.1% (inactive).

For the molecule `CCCc1cc(=O)[nH]c(SCC(=O)OCc2ccccc2)n1`, the inhibition was 38.5% (inactive).

For `CCc1nc(C)cn1S(=O)(=O)c1cc(OC)c(C)cc1C`, the inhibition is 7.6% (inactive).

Turning to `CCOC(=O)/C(=C\c1ccc([N+](=O)[O-])cc1)C(=O)c1cc(C(C)=O)c(Nc2ccccc2)s1`, the inhibition was 76.2% (active).

In the case of `CCOC(=O)C1CCCN(C(=O)c2cncc(Br)c2)C1` (stereo not drawn), the inhibition is 33.3% (inactive).

On to `Cc1ccc(S(=O)(=O)NCCSC(C)(C)C)cc1`, for which the inhibition was 23.6% (inactive).

For the molecule `CCCCNC(=O)C(=O)c1ccccc1NC(C)=O`, the inhibition was 15.4% (inactive).

On to `COc1ccc(C2CC(c3ccc(C)cc3)Nc3ncnn32)cc1` (stereo not drawn), for which the inhibition is 65.4% (active).

`O=C(Nc1c(-c2ccccc2)nc2c(Br)cc(Br)cn12)c1ccco1`: the inhibition is 15.6% (inactive).

On to `CC(=O)Nc1ccc(S(=O)(=O)NCCc2ccccc2)cc1`, for which the inhibition is 49.5% (inactive).

On to `CC(=O)c1ccc(NC(=O)N[C@@H](Cc2ccccc2)C(=O)O)cc1`, for which the inhibition was 4.2% (inactive).

As to `COc1ccccc1N1CCN(C(=O)c2cc3c(-c4ccc(Cl)cc4)nn(C)c3s2)CC1`, the inhibition was 97.6% (active).

As to `CCCn1c(SCC(N)=O)nnc1C(C)C`, the inhibition was -8% (inactive).

Consider `COc1ccc([N+](=O)[O-])cc1C1NN=C(c2cccc3ccccc23)S1` (stereo not drawn), for which the inhibition is -70.8% (inactive).

With `Cc1ccc(-c2noc(CSc3nnc(-c4cccs4)n3C)n2)cc1`, the inhibition was 13% (inactive).

Regarding `COc1ccccc1NC(=O)[C@H](COCc1ccccc1)NC(=O)OC(C)(C)C`, the inhibition was 51.7% (active).

Turning to `O=C(N/N=C\c1ccc(-c2ccc(Cl)c(Cl)c2)o1)C(=O)N1CCCC1`, the inhibition was 33.8% (inactive).

Take `Cc1ccc(NC(=S)NCCN2CCOCC2)cc1`: the inhibition is -12.4% (inactive).

`Cc1ccc(C(=O)NNC(=O)c2cc3cc4ccccc4nc3s2)cc1`: the inhibition was 6.6% (inactive).

On to `COC(=O)c1ccc(NC(=O)c2ccco2)cc1`, for which the inhibition is 24% (inactive).

As to `CN(C)c1cc[n+](Cc2ccccc2)cc1`, the inhibition is 2.2% (inactive).

Take `CCOC(=O)c1cnc(-c2ccccc2)nc1Oc1ccc(C)cc1`: the inhibition is 65.7% (active).

In the case of `CCOC(=O)C1CCCCN1Cc1ccc(OC)c(OC)c1OC` (stereo not drawn), the inhibition was 29.7% (inactive).

In the case of `CNC(=O)Nc1cc(C(C)(C)C)no1`, the inhibition was 7.8% (inactive).

On to `CCCCSc1nnc(-c2ccc(C)cc2)o1`, for which the inhibition was 31.3% (inactive).

For `CCC(=O)NC(Nc1nc2ccc(C)cc2s1)(C(=O)OC)C(F)(F)F` (stereo not drawn), the inhibition is 97% (active).

On to `O=C(CCCOc1ccccc1)NCc1ccco1`, for which the inhibition is 18.1% (inactive).

Take `O=C(Nc1ccc2c(c1)nc1n2CCCCC1)c1cc(S(=O)(=O)N2CCOCC2)ccc1Cl`: the inhibition is 43.5% (inactive).

Take `CCn1c(SCC(=O)Nc2nc(C)cs2)nnc1C(C)NC(=O)c1ccccc1` (stereo not drawn): the inhibition is 21.2% (inactive).

`O=C(Nc1ccccc1F)c1cc(S(=O)(=O)N2CCCCC2)cs1`: the inhibition is 75.6% (active).

Regarding `Cc1cc(C)c2c(c1)cc(C)c1nnc(SCC(=O)Nc3cc(C)on3)n12`, the inhibition was 10.5% (inactive).

On to `COc1cccc(Oc2ccc(N)cc2)c1`, for which the inhibition is 4.7% (inactive).

Turning to `COc1ccc(OCCCC(=O)Nc2nnc(C3CCCO3)s2)cc1` (stereo not drawn), the inhibition was 45.3% (inactive).

For the molecule `CC(=O)c1c(N2CCOCC2)nc(=S)n(-c2cc(C)ccc2C)c1C`, the inhibition was -8.6% (inactive).

On to `CCn1c(=O)c(=O)n(CC)c2cc(S(=O)(=O)N3CCc4ccccc43)ccc21`, for which the inhibition was 96.5% (active).

In the case of `CN(C)c1nc2n(c(=O)n1)CCO2`, the inhibition was 2.6% (inactive).

As to `Cc1cc(=O)n2c3c(cccc13)CCC2`, the inhibition was -60.9% (inactive).

As to `CCOC(=O)c1sc(NC(=O)CSc2nnc(-c3ccco3)o2)c(C(=O)OCC)c1C`, the inhibition was 78.6% (active).

As to `CCC(C)NC(=O)c1cc(Cl)ccc1OC` (stereo not drawn), the inhibition is -166% (inactive).

For `COc1cccc(-n2c(Cc3cc(=O)[nH]c(=O)[nH]3)nnc2SCC(=O)Nc2ccccc2)c1`, the inhibition is -48.2% (inactive).

On to `Cc1ccccc1OCC(=O)NCC(=O)OCC(=O)c1ccc2ccccc2c1`, for which the inhibition is -61.4% (inactive).

With `CC(=O)c1cccc(NC(=O)C2CCCN2S(=O)(=O)c2cccc3nsnc23)c1` (stereo not drawn), the inhibition is 92.8% (active).

With `COc1ccc(Cc2nnc(NS(=O)(=O)Cc3ccccc3)s2)cc1`, the inhibition was 60.3% (active).

For the molecule `CCOc1ccccc1NC(=O)C12CC3CC(C1)CC(c1ccc(C)cc1)(C3)C2`, the inhibition was -16% (inactive).

On to `O=c1c(F)cn(C2CCCO2)c(=O)n1Cc1ccccc1Cl` (stereo not drawn), for which the inhibition was 15.2% (inactive).

As to `Cc1ccc(NC(=S)N/N=C2/CCCc3c(C)cc(C)cc32)cc1`, the inhibition is 59.7% (active).

As to `Cn1c(C(=O)NCCCN2CCCCC2)cc2sccc21`, the inhibition was 6.6% (inactive).

As for `COc1ccc(S(=O)(=O)Nc2c(C)n(C)n(-c3ccccc3)c2=O)cc1`, the inhibition is -4.2% (inactive).

On to `O=C1CC(C(F)(F)C(F)(F)C(F)(F)C(F)(F)F)=Nc2ccccc2N1`, for which the inhibition was 9% (inactive).

As to `CC(=O)N1Cc2ccccc2CC1C(=O)O` (stereo not drawn), the inhibition was -18.6% (inactive).

Regarding `CSc1ccc(-c2c(C#N)c(N)nc3c2c(C)nn3-c2ccccc2)cc1`, the inhibition is 17.3% (inactive).

For `Cc1cnc(NC(=O)CSc2nnc(C)s2)s1`, the inhibition was 8.4% (inactive).

For the molecule `O=c1c2ccccc2nc(CSc2nnnn2-c2ccccc2)n1-c1ccccc1`, the inhibition was -6.4% (inactive).

With `Cc1ccc(C2NC(=S)NC3=C2N2CCC3CC2)cc1` (stereo not drawn), the inhibition is 1.3% (inactive).
